This note sets out measurements from PubChem BioAssay.

Experiment [1] is described as follows: antimalarial activity against Dd2 strain (AID 2302;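 active = growth inhibition above 50% at the single 2 µM test dose, taken to imply half-maximal potency below 2 µM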;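 also: 0% = DMSO untreated growth and 100% = chloroquine plus artemisinin killed control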). The settings on record: P. falciparum Dd2 in RBCs, LDH growth readout, 72 h; at 2 µM; active compounds read high.
Experiment [2] can be described thus: human hepatoma cell viability loss – ATP luminescence, cytotoxicity control for P. falciparum antimalarial project, primary screen (AID 2303;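 active = inhibition above 50%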;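 also: 0% = DMSO wells and 100% = digitonin-killed cells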). To be noted: HepG2 viability, 24-48 h, at 10 µM, active compounds read high.
Experiment [3] addresses L-lactate dehydrogenase (Plasmodium falciparum (isolate CDC / Honduras)) (UniProt Q27743). The experiment in a line: PfLDH activity inhibition – cell lysate, 3D7 strain, counter-screen for P. falciparum growth inhibition project (AID 2304).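 Also: 0% = vehicle and 100% = reference inhibitor.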 To be noted: P. falciparum 3D7 crude extract, LDH APAD/NBT absorbance; at 2 µM; active compounds read high. (Counterscreens check selectivity or assay interference.)

The nature of experiment [4]: inhibition of 3D7 malaria parasite growth – strain 3D7 (AID 2306).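 Also: 0% = DMSO wells and 100% = chloroquine plus artemisinin control wells.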 The settings on record: P. falciparum 3D7 erythrocytic growth, LDH absorbance, 72 h; at 2 µM; active compounds read high.
In experiment [5] the target is Calcium-dependent protein kinase 1 (Plasmodium falciparum (isolate 3D7)) (UniProt P62344). The experiment in a line: PfCDPK1 kinase inhibitors, biochemical, TCAMS library (AID 1159585; cut-off not given, nearly all actives have IC50 up to about 0.98 µM;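 also: inhibitors leave more ATP so luminescence rises with inhibition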). To be noted: recombinant PfCDPK1, Kinase-Glo ATP depletion luminescence. (Kinase-Glo measures the ATP left after a reaction by luminescence.)
Sequence of Calcium-dependent protein kinase 1 (Plasmodium falciparum (isolate 3D7)) (P62344 whole entry, looked up): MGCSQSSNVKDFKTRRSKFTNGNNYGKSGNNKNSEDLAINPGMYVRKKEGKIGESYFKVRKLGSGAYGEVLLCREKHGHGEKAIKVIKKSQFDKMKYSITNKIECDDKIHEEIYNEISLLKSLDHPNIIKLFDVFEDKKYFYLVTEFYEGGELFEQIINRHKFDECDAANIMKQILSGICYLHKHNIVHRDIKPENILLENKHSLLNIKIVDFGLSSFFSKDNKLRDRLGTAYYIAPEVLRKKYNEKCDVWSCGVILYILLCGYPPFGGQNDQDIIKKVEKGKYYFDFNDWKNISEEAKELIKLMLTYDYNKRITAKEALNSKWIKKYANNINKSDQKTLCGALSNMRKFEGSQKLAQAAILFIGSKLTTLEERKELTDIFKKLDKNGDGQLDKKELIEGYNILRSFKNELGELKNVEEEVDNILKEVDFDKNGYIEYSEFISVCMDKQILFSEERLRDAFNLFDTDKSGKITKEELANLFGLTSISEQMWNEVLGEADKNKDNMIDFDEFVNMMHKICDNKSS
Experiment [6] has as its target Plasmodium falciparum protein kinase 6 (PK6, PF3D7_1337100) (UniProt Q8IDW1). Description: PfPK6 kinase inhibitors, biochemical, TCAMS library (AID 1159586). The settings on record: recombinant PfPK6, Kinase-Glo ATP depletion luminescence.
Experiment [7] addresses Protein kinase 7 (PK7), Plasmodium falciparum 3D7 (PF3D7_0213400) (UniProt Q7YTF7). The experiment in a line: inhibition of Plasmodium PK7 catalytic activity – biochemical, TCAMS antimalarial set, Kinase-Glo luminescence (AID 1159587). The settings on record: recombinant PfPK7, Kinase-Glo ATP depletion luminescence.
For experiment [8], the target named is Calcium-dependent protein kinase 4 (Plasmodium falciparum (isolate 3D7)) (UniProt Q8IBS5). The experiment in a line: PfCDPK4 kinase inhibitors, biochemical, TCAMS library (AID 1159588; cut-off not given, nearly all actives have IC50 up to about 0.91 µM). The settings on record: recombinant PfCDPK4, Kinase-Glo ATP depletion luminescence.
Sequence of Calcium-dependent protein kinase 4 (Plasmodium falciparum (isolate 3D7)) (Q8IBS5 whole entry, looked up): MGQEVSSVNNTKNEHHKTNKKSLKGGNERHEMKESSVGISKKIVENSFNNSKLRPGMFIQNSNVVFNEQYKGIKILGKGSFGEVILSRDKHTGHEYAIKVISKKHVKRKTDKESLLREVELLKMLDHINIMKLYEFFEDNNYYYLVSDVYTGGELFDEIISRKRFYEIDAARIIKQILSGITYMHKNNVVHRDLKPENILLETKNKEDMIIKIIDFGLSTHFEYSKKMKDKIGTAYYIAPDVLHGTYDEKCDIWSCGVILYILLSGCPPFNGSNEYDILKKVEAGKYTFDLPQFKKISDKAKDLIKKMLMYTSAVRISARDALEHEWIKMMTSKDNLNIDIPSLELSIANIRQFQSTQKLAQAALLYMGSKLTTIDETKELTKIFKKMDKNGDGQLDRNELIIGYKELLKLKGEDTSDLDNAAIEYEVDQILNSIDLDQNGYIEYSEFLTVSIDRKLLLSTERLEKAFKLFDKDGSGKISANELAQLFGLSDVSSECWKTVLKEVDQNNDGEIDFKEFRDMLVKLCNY

Molecules are shown by their SMILES. Values without a mark were called inactive. For some of these results: Results with a measured potency or affinity are listed apart. The source made the active and inactive calls. Unless noted, no rule for the calls is given here.

Sequence of L-lactate dehydrogenase (Plasmodium falciparum (isolate CDC / Honduras)) (Q27743 whole entry, looked up): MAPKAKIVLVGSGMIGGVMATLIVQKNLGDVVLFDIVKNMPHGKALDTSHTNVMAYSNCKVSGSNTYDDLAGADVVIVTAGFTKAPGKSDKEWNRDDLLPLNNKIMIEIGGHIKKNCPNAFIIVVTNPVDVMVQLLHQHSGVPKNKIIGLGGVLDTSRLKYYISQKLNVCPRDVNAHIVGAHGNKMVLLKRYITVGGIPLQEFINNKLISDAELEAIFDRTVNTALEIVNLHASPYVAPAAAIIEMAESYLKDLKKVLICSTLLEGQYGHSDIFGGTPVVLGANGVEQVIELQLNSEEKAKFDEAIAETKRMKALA
Sequence of Plasmodium falciparum protein kinase 6 (PK6, PF3D7_1337100) (Q8IDW1 1-305): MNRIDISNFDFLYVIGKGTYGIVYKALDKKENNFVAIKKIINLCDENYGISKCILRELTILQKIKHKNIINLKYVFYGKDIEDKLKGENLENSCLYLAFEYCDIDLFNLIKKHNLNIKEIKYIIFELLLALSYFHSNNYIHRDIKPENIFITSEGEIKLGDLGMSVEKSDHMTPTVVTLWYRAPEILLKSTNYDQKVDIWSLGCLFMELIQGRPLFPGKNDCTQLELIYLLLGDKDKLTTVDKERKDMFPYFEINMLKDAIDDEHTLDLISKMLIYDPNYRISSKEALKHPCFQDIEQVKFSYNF
Sequence of Protein kinase 7 (PK7), Plasmodium falciparum 3D7 (PF3D7_0213400) (Q7YTF7 1-343): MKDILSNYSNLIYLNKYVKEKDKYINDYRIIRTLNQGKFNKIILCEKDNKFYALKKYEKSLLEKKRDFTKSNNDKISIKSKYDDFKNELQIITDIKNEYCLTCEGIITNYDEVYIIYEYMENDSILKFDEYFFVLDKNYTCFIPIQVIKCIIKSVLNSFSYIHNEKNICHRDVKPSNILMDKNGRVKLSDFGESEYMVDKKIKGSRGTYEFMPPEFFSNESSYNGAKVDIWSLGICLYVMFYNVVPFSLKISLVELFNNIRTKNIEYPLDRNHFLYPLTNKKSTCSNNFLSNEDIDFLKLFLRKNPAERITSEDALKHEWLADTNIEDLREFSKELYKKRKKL

For the compound `COc1ccc(CNCCCCCCNCc2ccc(OC)c3ccccc23)c2ccccc12`, the growth inhibition is 49% in experiment [1] and 102% (active) in experiment [4]. The figures for the inhibition in experiment [2] and in experiment [3] were 100% (active) and -5%, respectively. Besides, the result in experiment [5], in experiment [6], in experiment [7] and in experiment [8] was inactive.

As for `O=C(Nc1ccccc1)N(Cc1ccccc1-c1cccc(CNC2CCCC2)c1)C1CCN(Cc2ccccc2)CC1`, the growth inhibition was 84% (active) in experiment [1] and 100% (active) in experiment [4]. In addition, the inhibition (commonly the relative decrease from the control value, in per cent) was 36% in experiment [2] and 3% in experiment [3]. Besides, the outcome in experiment [5], in experiment [6], in experiment [7] and in experiment [8] was inactive.

Consider `O=C(c1cc(-c2cccs2)[nH]n1)N1CCN(S(=O)(=O)c2ccc(Cl)cc2)CC1`, for which the growth inhibition was 95% (active) in experiment [1] and 96% (active) in experiment [4]. Moreover, the inhibition in experiment [2] is -1%; in experiment [3], 3%. Further, the outcome in experiment [5], in experiment [6], in experiment [7] and in experiment [8] was inactive.

On to `Nc1c2c(nc3ccc(Oc4ccc(Br)cc4Br)cc13)CCCC2`, for which the growth inhibition is 47% in experiment [1] and 99% (active) in experiment [4]. Besides, the results for the inhibition in experiment [2] and in experiment [3] were 33% and 0%, respectively. For the same compound, the outcome in experiment [5], in experiment [6], in experiment [7] and in experiment [8] was inactive.

On to `COc1ccc(NC(=O)c2ccc(-c3ccc(-c4cccnc4)cc3)c(C)c2)cc1OCCN(C)C`, for which the growth inhibition in experiment [1] was 73% (active); in experiment [4], 99% (active). Besides, the inhibition in experiment [2] is 24%; in experiment [3], 0%. Further, the outcome in experiment [5], in experiment [6], in experiment [7] and in experiment [8] was inactive.

Take `CN1CCN(c2cc3c(cc2Cl)CCN3C(=O)Cc2ccc(NC(=O)Nc3cccc4ccccc34)cc2)CC1`: the growth inhibition in experiment [1] was 18%; in experiment [4] it was 92% (active). Also, the inhibition was 12% in experiment [2] and -11% in experiment [3]. The outcome in experiment [5], in experiment [6], in experiment [7] and in experiment [8] was inactive.

For `N#Cc1cccc(C(=O)Nc2ccc(-c3ccc(CN4CCCC4)cc3)cc2)c1`, the growth inhibition in experiment [1] was 32%; in experiment [4], 92% (active). Also, the inhibition in experiment [2] is 38%; in experiment [3], -5%. The outcome in experiment [5], in experiment [6], in experiment [7] and in experiment [8] was inactive.

As to `COc1ccc(N2C(N)=NC(N)=NC2(C)C)cc1`, the growth inhibition is 29% in experiment [1] and 94% (active) in experiment [4]. Also, the inhibition in experiment [2] was 0%; in experiment [3] it was 4%. Also, the outcome in experiment [5], in experiment [6], in experiment [7] and in experiment [8] was inactive.

In the case of `Cc1ccccc1OCCCON1C(N)=NC(N)=NC1(C)C`, the growth inhibition in experiment [1] was 97% (active); in experiment [4], 95% (active). Besides, the figures for the inhibition in experiment [2] and in experiment [3] were 66% (active) and 4%, respectively. In addition, the outcome in experiment [5], in experiment [6], in experiment [7] and in experiment [8] was inactive.

For the compound `Cc1cc(Nc2ccc(Cl)c(Cl)c2)n2nc(C)nc2n1`, the growth inhibition in experiment [1] and in experiment [4] was 97% (active) throughout. For the same compound, the values for the inhibition in experiment [2] and in experiment [3] were 6% and -4%, respectively. Further, the outcome in experiment [5], in experiment [6], in experiment [7] and in experiment [8] was inactive.

With `CC1(C)N=C(N)N=C(N)N1OCCSc1ccccc1`, the growth inhibition in experiment [1] and in experiment [4] was 95% (active) throughout. The inhibition in experiment [2] was 68% (active); in experiment [3], 3%. Besides, the outcome in experiment [5], in experiment [6], in experiment [7] and in experiment [8] was inactive.

Consider `O=S(=O)(Nc1cccc(F)c1CNCc1ccccn1)c1ccc(Cl)c(Cl)c1`, for which the growth inhibition in experiment [1] is 34%; in experiment [4] it was 92% (active). Also, the inhibition in experiment [2] is 45%; in experiment [3], -5%. Besides, the result in experiment [5], in experiment [6], in experiment [7] and in experiment [8] was inactive.

For `CC(=O)Nc1ccc(CN(Cc2ccc(F)cc2)Cc2cccc(Oc3ccccc3)c2)cc1`, the figures for the growth inhibition in experiment [1] and in experiment [4] were 82% (active) and 88% (active), respectively. Moreover, the values for the inhibition in experiment [2] and in experiment [3] were -8% and 6%, respectively. The result in experiment [5], in experiment [6], in experiment [7] and in experiment [8] was inactive.

Consider `COc1ccc(C(=O)CCC(=O)N(Cc2ccc(-c3ccc(CNCCc4ccc(S(C)(=O)=O)cc4)cn3)cc2)C2C[C@@H]3CC[C@H]2C3)cc1F` (stereo not given in full), for which the results for the growth inhibition in experiment [1] and in experiment [4] were 34% and 97% (active), respectively. Further, the inhibition in experiment [2] is 5%; in experiment [3], 0%. Besides, the outcome in experiment [5], in experiment [6], in experiment [7] and in experiment [8] was inactive.

Take `Cc1ccc(NC(=O)c2ccc3ncccc3c2)cc1OC1CCN(CCC(C)C)CC1`: the growth inhibition in experiment [1] was 48%; in experiment [4], 94% (active). Further, the results for the inhibition in experiment [2] and in experiment [3] were 2% and -4%, respectively. For the same compound, the result in experiment [5], in experiment [6], in experiment [7] and in experiment [8] was inactive.

For the compound `CC(Oc1c(C2CCN(CCCCNC(=O)c3ccc(-c4ccc(C#N)cc4)cc3)CC2)ccc2c1CCCC2)C(N)=O` (stereo not given), the growth inhibition in experiment [1] was 83% (active); in experiment [4] it was 100% (active). Moreover, the inhibition in experiment [2] is 41%; in experiment [3], -3%. Also, the outcome in experiment [5], in experiment [6], in experiment [7] and in experiment [8] was inactive.

`O=C(NCc1ccc(Cl)c(Cl)c1)[C@H]1CNCCN1C(=O)c1ccccc1`: the values for the growth inhibition in experiment [1] and in experiment [4] were 4% and 97% (active), respectively. Besides, the inhibition in experiment [2] is -5%; in experiment [3], 1%. The outcome in experiment [5], in experiment [6], in experiment [7] and in experiment [8] was inactive.

Take `COC(=O)c1ccc2nc(-c3cc(-c4cccc(-c5ccccc5)c4)cnc3N)[nH]c2c1`: the growth inhibition in experiment [1] was 61% (active); in experiment [4], 101% (active). Also, the inhibition in experiment [2] was 25%; in experiment [3], 5%. The result in experiment [5], in experiment [6], in experiment [7] and in experiment [8] was inactive.

Consider `O=C(NCc1ccccc1)Nc1ccc(-c2cccc(-c3nc4ccc(C(F)(F)F)cc4[nH]3)c2)cc1`, for which the growth inhibition in experiment [1] was 23%; in experiment [4], 97% (active). Further, the inhibition in experiment [2] is 56% (active); in experiment [3], -1%. Moreover, the outcome in experiment [5], in experiment [6], in experiment [7] and in experiment [8] was inactive.

Consider `CC1CN(c2ccc(NC(=O)c3ccsc3)cc2C(=O)N2CCN(Cc3ccc(C(C)(C)C)cc3)CC2)CC(C)O1` (stereo not given), for which the growth inhibition in experiment [1] was 80% (active); in experiment [4], 90% (active). In addition, the figures for the inhibition in experiment [2] and in experiment [3] were 12% and 7%, respectively. Moreover, the result in experiment [5], in experiment [6], in experiment [7] and in experiment [8] was inactive.
